An excerpt weighted towards active compounds, which were near 2.4% of everything screened.
CHRM1 PAM – human CHRM1 positive allosteric modulation | CHO-K1 hM1, Fluo-8 calcium fluorescence, ACh EC20; 0% = ACh EC20, 100% = maximal ACh | activation, % at 3 µM | 360,000 compounds, 0.088% hits | AID 588819; in the data active = activation above about 19%, passing the limit was not always enough
Target sequence (P11229 whole entry, looked up): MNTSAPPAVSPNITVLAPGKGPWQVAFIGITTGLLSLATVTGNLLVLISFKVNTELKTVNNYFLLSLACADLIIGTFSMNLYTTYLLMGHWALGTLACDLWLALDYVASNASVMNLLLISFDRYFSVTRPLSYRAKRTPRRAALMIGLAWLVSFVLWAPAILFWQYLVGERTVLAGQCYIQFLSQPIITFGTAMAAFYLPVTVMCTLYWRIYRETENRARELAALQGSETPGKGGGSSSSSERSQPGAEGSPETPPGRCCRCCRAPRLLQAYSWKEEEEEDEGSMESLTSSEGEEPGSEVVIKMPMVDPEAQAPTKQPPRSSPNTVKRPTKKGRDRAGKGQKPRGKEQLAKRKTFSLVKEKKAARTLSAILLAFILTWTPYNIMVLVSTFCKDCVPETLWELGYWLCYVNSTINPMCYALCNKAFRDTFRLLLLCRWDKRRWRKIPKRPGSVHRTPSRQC
CHRM1 antagonist – human CHRM1 antagonism; P11229; CHO-K1 hM1, Fluo-8 calcium fluorescence, ACh EC80 antagonist; inhibition, % at 3 µM; 360,000 compounds, 1.3% hits; AID 588852;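 active = percent inhibition above its own plate's cutoff, namely the mean of that plate's compound wells plus 3 SD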;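 also: peak over basal fluorescence ratio during 140 s after agonist addition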
CHO-K1 Ca antag – nonselective inhibitor or artifact in parental CHO-K1 cells | AID 602250 | ATP-induced calcium, Fluo-8 fluorescence | 360,000 compounds, 0.6% hits | inhibition, % at 3 µM;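 active = inhibition above a per-plate cutoff, the plate's mean sample inhibition plus 3 SD, cut at about 24% in these data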
M1 ag parental – counter-screen for M1 agonists: effect in parental CHO-K1 cells; Fluo-8 calcium fluorescence; scaled to maximal ATP response, vehicle zero; activation, % at 3 µM; 360,000 compounds, 0.48% hits; AID 602248; in the data active = activation above about 15%;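 also: untransfected CHO-K1 host cells lacking M1 receptor as counterscreen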
M1 ag – human M1 muscarinic receptor agonism; P11229; CHO-K1 hM1, Fluo-8 calcium fluorescence, agonist mode; 0% DMSO, 100% acetylcholine EC100; activation, % at 3 µM; 360,000 compounds, 0.33% hits; AID 588814;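 active = activation above the run's mean compound activation plus 3 SD, cut at about 16% in these data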;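 also: peak over basal fluorescence ratio within a 140 s kinetic read after compound addition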
M1 PAM parental – M1 PAM counterscreen hit in parental CHO-K1 cells; ATP EC20, Fluo-8 calcium fluorescence; 0% at ATP EC20, 100% at ATP max; activation, % at 3 µM; 360,000 compounds, 0.02% hits;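 active = activation above the run cutoff, the mean activation of all test compounds plus 3 SD, cut at about 40% in these data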;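 also: peak over basal fluorescence ratio in a 140 s read after ATP addition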
Numbers stand for hits; . = inactive; / = not tested or not shown.

SMILES	CHRM1 PAM	CHRM1 antagonist	CHO-K1 Ca antag	M1 ag parental	M1 ag	M1 PAM parental
CN1CCN(C2Cc3cc(Cl)ccc3Sc3cc(F)ccc32)CC1 (configuration not stated)	.	99	.	.	.	.
CCOC(=O)N/N=C(\C)c1ccc(-n2cnnn2)cc1	.	.	.	.	.	.
Cc1ccc(Cl)cc1N1CCN(C(=O)CSc2nnc3n2C(C)(C)Cc2ccccc2-3)CC1	.	49.5	.	.	.	.
COc1ccc(C(C(=O)NCC2CCCO2)N(C(=O)CNC(=O)c2cccs2)c2ccccc2)cc1OC (configuration not stated)	.	.	24	.	.	.
CCCCCCCCCCOC(=O)Cn1c(COc2ccccc2OC)[n+](C)c2ccccc21	.	69.0	28.9	17.4	20.9	.
CCc1ccc2nc(N(CCCN(C)C)C(=O)c3ccc(S(=O)(=O)N4CCCC4)cc3)sc2c1	.	39	.	.	.	.
OC1(c2ccc(Cl)cc2)CCN(Cc2c[nH]c3ccccc23)CC1	.	.	.	.	22.3	.
Cc1cccc(NC(=O)COC(=O)c2cccc3c2C(=O)c2ccccc2C3=O)c1C	.	29	.	.	.	.
CSc1ccc(CN2CCN(Cc3ccc([N+](=O)[O-])cc3)CC2)cc1	.	41	.	.	.	.
CCCCN(C(=O)CSc1nnc(-c2ccc(OC)cc2)n1CC)c1c(N)n(Cc2ccccc2)c(=O)[nH]c1=O	.	.	28	.	.	.
C=CCOc1cccc(C(=O)Nc2ncn[nH]2)c1	.	.	.	.	.	.
Cc1noc(C)c1C(c1ccccc1)S(=O)(=O)c1ccccc1 (configuration not stated)	.	.	28	.	.	.
CSc1ccccc1NC(=O)COC(=O)c1ccc(-n2nc(C)cc2C)cc1	.	.	.	.	.	.
Cc1ccccc1Cc1c(C)nc2nc(SCC(=O)NCCCN3CCCC3)nn2c1C	.	50	.	.	.	.
Cn1c(=O)c2c(-c3ccccc3)n(CCCN3CCOCC3)cc2n(C)c1=O	.	.	28.9	.	.	.
Cc1nc2sccn2c(=O)c1S(=O)(=O)NCc1ccccc1	.	.	25	.	.	.
Cc1ccc(C)c(N(C(=O)c2csnn2)C(C(=O)NC2CCCCC2)c2ccccn2)c1 (configuration not stated)	.	.	.	.	.	.
Cc1cccc(NC(=O)c2nc[nH]c2C(=O)N[C@@H](Cc2ccccc2)C(=O)OCc2ccccc2)c1	.	.	.	.	.	.
Cc1nc(C(F)(F)F)ccc1C(=O)N1CCC1(C)C(=O)NS(=O)(=O)c1ccc2ccccc2c1 (configuration not stated)	.	.	.	.	.	.
C/C(=N/NC(=O)CNC(=O)c1ccc2c(c1)OCO2)c1ccc2c(c1)CCCC2	.	.	25	.	.	.
O=C(Nc1cc(Cl)cc(Cl)c1)Nc1cnccn1	.	.	30	.	.	.
c1ccc(CN(CCN2CCOCC2)Cc2ccccc2)cc1	.	.	.	.	.	.
CN1C(=O)C(CC(=O)Nc2ccc(F)cc2)N(NC(=O)c2cccc(F)c2)C1=S (configuration not stated)	.	50	.	.	.	.
CCCCN1C(=O)C(=O)N(CC(=O)Nc2cc(OCC)c(N3CCOCC3)cc2OCC)C1=O	.	.	.	.	.	.
CN1CCn2cnc(C(=O)NCc3ccccc3)c2C1=O	.	.	.	.	.	.
SMILES	CHRM1 PAM	CHRM1 antagonist	CHO-K1 Ca antag	M1 ag parental	M1 ag	M1 PAM parental
COCCNC(=S)N1CCC(C(=O)c2ccc(F)cc2)CC1	.	.	.	.	.	.
O=C(Nc1cccnc1)c1cc2cc(Br)ccc2o1	.	60.2	.	.	.	.
CC(NC(=O)c1ccc(Cl)cc1Cl)C(c1ccccc1)N1CCOCC1 (configuration not stated)	.	.	.	.	.	.
Cc1[nH]c2ccccc2c1C(c1ccccn1)N1CCCC1 (configuration not stated)	.	.	.	.	.	.
CCn1nc(C(=O)NCc2nnc3ccccn23)c2ccccc2c1=O	.	.	.	.	.	.
CC(OC(=O)CNC(=O)c1ccc(Br)cc1)C(=O)NC1CCCCC1C (configuration not stated)	.	.	.	.	.	.
CCOc1ccccc1CN1CCN(CC2=Cc3cc(OC)ccc3OC2)CC1CCO (configuration not stated)	.	34.4	.	.	.	.
O=C(NC(=S)NC12CC3CC(CC(C3)C1)C2)c1ccc(F)cc1	.	.	.	.	.	.
C[C@H]1CNC(=O)c2c(C(=O)N[C@@H](Cc3c[nH]c4ccccc34)C(=O)OC(C)(C)C)ncn21	.	.	.	.	.	.
CC[C@]12c3[nH]c4cc(-c5ccco5)ccc4c3CCN1C(=O)[C@@H](CC(=O)NCCCN(C)C)C[C@@H]2C(=O)N1CCN(C(=O)C2CC2)CC1	.	21	.	.	.	.
CC1CCCCC1=NNC(=O)c1ccccc1 (configuration not stated)	.	.	.	.	.	.
Cc1cccc(OCC(=O)NCc2ccc(F)cc2)c1	.	.	24.2	.	.	.
O=C(NC1CCN(Cc2ccccc2)CC1)C1COc2ccccc2O1 (configuration not stated)	.	83.0	.	.	.	.
Cn1c(=O)c2c(nc(NCc3ccco3)n2C/C=C/c2ccccc2)n(C)c1=O	.	32	.	.	.	.
CCC(C(=O)Nc1ccc(C(=O)N2CCCC2)cc1)c1ccccc1 (configuration not stated)	.	.	.	.	18	.
CC[C@H](NC(=O)CC[C@H]1O[C@@H](n2cnc3c(NC(=O)c4ccccc4)ncnc32)[C@H](O)[C@@H]1O)c1ccccc1	.	.	.	.	.	.
CNC(=O)c1ccc(NC(=O)C2CCN(S(=O)(=O)c3cccc(C(F)(F)F)c3)CC2)cc1	.	29.7	.	.	.	.
COc1ccc(/C(C)=N/NC(=O)c2ccc(CSc3nncn3C)cc2)cc1	.	.	.	15	.	.
CC[n+]1c(-c2ccccc2)csc1Nc1c(C)n(C)n(-c2ccccc2)c1=O	.	51.1	.	.	.	.
Cc1occc1C(=O)N1CCCC(Nc2ccc(F)c(F)c2)C1 (configuration not stated)	.	.	.	16.0	.	.
CCOC(=O)n1c2ccccc2c(=O)n1CCO	.	.	.	.	.	.
O=C(NCc1ccc(F)cc1)C(=O)NCC1CCCN1S(=O)(=O)c1ccccc1 (configuration not stated)	.	.	.	.	.	.
O=C1CC=Nc2ccc([N+](=O)[O-])cc21	.	.	.	.	.	.
COc1ccc(/C=C2/Sc3ccc(C(=O)N4CCOCC4)cc3NC2=O)cc1OC	.	.	.	.	.	.
OC(CN1CCN(Cc2ccccc2)CC1)c1ccc(F)cc1 (configuration not stated)	.	.	.	.	.	.
Cc1cc(C)cc(OCC(=O)Nc2ccc(-n3cnnn3)cc2)c1	.	.	.	.	.	.
Cc1ccc([C@@H]2C[C@H]3CN(Cc4cccc(Cl)c4)C(=O)[C@]34CCCN24)o1	.	.	.	.	.	.
Cc1ccc(OCCCCNC2CCCC(C)C2C)c(C)c1 (configuration not stated)	.	48	.	.	.	.
Cc1cccc(C2N(c3ccc(F)cc3)C(=O)C3CCCN32)c1 (configuration not stated)	.	.	31	.	.	.

Assay outcomes as filed in PubChem.
